Laboratory results published in PubChem BioAssay.
Activity calls are given as the source filed them. No rule for the calls is given here.

What was measured:
[1] = test system: Botulinum neurotoxin type F light chain protease (Clostridium botulinum); assay: Clostridium botulinum type F light chain protease inhibitors, microsphere substrate cleavage, validation (AID 588459); settings: multiplex microsphere protease substrate cleavage assay, flow cytometry; at 10 µM; stronger effect = higher value
[2] = molecular target: Botulinum neurotoxin type A (Clostridium botulinum) (UniProt P0DPI0); assay: BoNT/A light chain protease inhibitors, biochemical, multiplex microsphere flow cytometry, validation set (AID 588460); settings: at 10 µM, stronger effect = higher value
[3] = molecular target: Lethal factor (Bacillus anthracis) (UniProt P15917); assay: Bacillus anthracis lethal factor inhibition, microsphere flow cytometry protease assay, validation at 10 µM (AID 588461); settings: multiplex microsphere protease cleavage assay, stronger effect = higher value

Measured: inhibition

COc1cc2c(cc1OC)C(=S)NC(C)(C)C2
inactive: [1] 2.8% | [2] -0.8% | [3] 2.9%

COc1ccc(/C=C/C(=O)Nc2ccccc2C(=O)O)cc1OC
inactive: [1] 2.5% | [2] -0.9% | [3] -6%

O=C(CCCN1CC=C(n2c(=O)[nH]c3ccccc32)CC1)c1ccc(F)cc1
inactive: [1] -1.3% | [2] -1% | [3] -5.4%

CC(=O)c1c[nH]c2ccc(C)cc2c1=O
inactive: [1] -1.7% | [2] -0.6% | [3] -1.2%

CC1(C)CC(C(CC(=O)O)c2ccccc2)CCO1 (configuration not stated)
inactive: [1] 0.4% | [2] -0.2% | [3] -7.8%

C=CC1=C(C(=O)O)N2C(=O)C(NC(=O)Cc3ccccc3)C2SC1 (configuration not stated)
inactive: [1] 2.1% | [2] 0.1% | [3] -3.4%

COc1ccc(/C=C\c2cc(OC)c(OC)cc2CC[N+](C)(C)C)cc1OC
inactive: [1] 2% | [2] -1.4% | [3] 3.5%

COc1ccccc1N1CCN(CC(O)COc2cccc3ccccc23)CC1 (configuration not stated)
inactive: [1] -2% | [2] -2.3% | [3] -6.6%

CC1(C)Cc2nc3sc4c(=O)n(CC(N)=O)cnc4c3cc2CO1
inactive: [1] -0.6% | [2] 1.1% | [3] -3.8%

Cc1nc2ccccn2c(=O)c1CCN1CCC(C(=O)c2ccc(F)cc2)CC1
inactive: [1] 1.5% | [2] 0.8% | [3] -0.4%

C#CCN(C)CCCOc1ccc(Cl)cc1Cl
inactive: [1] 1.1% | [2] -1.4% | [3] -10.6%

CN(C)CCOc1ccc(Cl)cc1C(C)(C)C
inactive: [1] -7.7% | [2] -2.2% | [3] -7.1%

Cn1cc(CN2CCN(CCO)CC2)c(-c2ccc(Oc3ccccc3)cc2)n1
inactive: [1] 2.6% | [2] 0.5% | [3] -1.5%

CCN(CC)c1ccc(C2=NNC(=O)CC2C)cc1[N+](=O)[O-] (configuration not stated)
inactive: [1] -2.1% | [2] -0.3% | [3] -6.2%

CC(=O)Nc1ccccc1C(=O)C(=O)Nc1ccccc1
inactive: [1] 2.1% | [2] 0.9% | [3] -1.5%

Cn1nnnc1SCC1=C(C(=O)O)N2C(=O)[C@@H](NC(=O)[C@H](O)c3ccccc3)[C@H]2SC1
inactive: [1] 1% | [2] 0.9% | [3] 1.9%

CCOc1ccc(C(=O)C(C)=O)c(OCC)c1
inactive: [1] 4.3% | [2] 1% | [3] 7.8%

CN1CCN(CC/C=C2/c3ccccc3Sc3ccc(S(=O)(=O)N(C)C)cc32)CC1
inactive: [1] 3.2% | [2] 0.9% | [3] 0%

COc1cccc2c(O)cc(=O)n(C)c12
inactive: [1] -7.7% | [2] -0.5% | [3] -8.1%

CC1CNCCN1S(=O)(=O)c1cccc2cnccc12 (configuration not stated)
inactive: [1] 2.5% | [2] -0.1% | [3] 1.6%

CC(=O)[C@@]1(O)CC[C@H]2[C@@H]3C[C@H](C)C4=CC(=O)CC[C@]4(C)[C@H]3CC[C@@]21C
inactive: [1] -1.7% | [2] -2.5% | [3] -5.5%

CC(NCCc1ccc(O)cc1)C(O)c1ccc(O)cc1 (configuration not stated)
inactive: [1] 1.6% | [2] -0.5% | [3] -3.1%

COC(=O)c1cc(COc2ccc3ccc(=O)oc3c2)c(C)o1
inactive: [1] -0.4% | [2] -1.4% | [3] 1%

CN(C)CCN(Cc1cccs1)c1ccccn1
inactive: [1] 2.5% | [2] -0.3% | [3] -1.6%

Cc1ccc(C(=O)NCCNC(=O)c2ccccc2)cc1
inactive: [1] 1.3% | [2] 0.3% | [3] -1.4%

Cc1ccc2c(c1)C1CN(C)CCC1N2S(=O)(=O)c1ccc(Oc2ccc([N+](=O)[O-])cc2)cc1 (configuration not stated)
inactive: [1] 2.6% | [2] 0.4% | [3] 8.4%

CC(C)COCC(CN(Cc1ccccc1)c1ccccc1)N1CCCC1 (configuration not stated)
inactive: [1] 1.2% | [2] -1.8% | [3] -2%

COc1ccc(OC)c(-c2oc3ccccc3c(=O)c2O)c1
inactive: [1] 0.6% | [2] 1.3% | [3] 2.9%

COc1ccccc1C(CC(=O)Nc1ccccc1C)c1ccc(OC(C)C)cc1 (configuration not stated)
inactive: [1] -0.1% | [2] -0.8% | [3] -7.4%
